Reference: the supplement of paper PMC6555819

Legend:
Test in all cases: PBM binding z-score (relative to random genomic background probes); higher = stronger binding; sequences stand for … in GC…GCGATTGACAGCGTAGAATGAAGG
[1] = test system: FXR:RXRa (NR concentration 270 nM, RXRa partner concentration 90 nM)
Method in brief: (§1)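 Ligand-free nuclear receptor dimers were applied to custom Agilent 4×180K protein-binding microarrays whose double-stranded probes carried direct-repeat seeds, single-nucleotide variants, half-site ablations and random human genomic background sequences in 34-nt variable regions. Incubation lasted 1 h. Binding z-scores were computed against the random background probes from regression-normalized fluorescence.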

[2] = test system: LXRa:RXRa (NR concentration 270 nM, RXRa partner concentration 90 nM)
Method in brief: as §1

[3] = test system: LXRa homodimer (NR concentration 270 nM)
Method in brief: as §1

[4] = test system: LXRb:RXRa (NR concentration 270 nM, RXRa partner concentration 90 nM)
Method in brief: as §1

[5] = test system: LXRb homodimer (NR concentration 270 nM)
Method in brief: as §1

[6] = test system: PPARa:RXRa (NR concentration 270 nM, RXRa partner concentration 90 nM)
Method in brief: as §1

[7] = test system: PPARg:RXRa (NR concentration 180 nM, RXRa partner concentration 90 nM)
Method in brief: as §1

[8] = test system: PPARg:RXRa 270nM:90nM, anti-RXR (NR concentration 270 nM, RXRa partner concentration 90 nM)
Method in brief: as §1

[9] = test system: PPARg:RXRa 30nM:10nM, anti-RXR (NR concentration 30 nM, RXRa partner concentration 10 nM)
Method in brief: as §1

[10] = test system: PPARg:RXRa 90nM:30nM, anti-RXR (NR concentration 90 nM, RXRa partner concentration 30 nM)
Method in brief: as §1

[11] = test system: PPARg:RXRa DBDmut IVT, anti-RXR (DBD mutation: RXRa K156A/R161A, NR concentration 270 nM, RXRa partner concentration 90 nM)
Method in brief: as §1

[12] = test system: PPARg:RXRa IVT, anti-PPARg (NR concentration 270 nM, RXRa partner concentration 90 nM)
Method in brief: as §1

[13] = test system: PPARg DBDmut:RXRa IVT, anti-PPARg (DBD mutation: PPARg1 K132A/R137A, NR concentration 270 nM, RXRa partner concentration 90 nM)
Method in brief: as §1

[14] = test system: PPARg DBDmut IVT, anti-PPARg (DBD mutation: PPARg1 K132A/R137A, NR concentration 270 nM)
Method in brief: as §1

[15] = test system: PPARg homodimer (NR concentration 180 nM)
Method in brief: as §1

[16] = test system: PXR:RXRa (NR concentration 270 nM, RXRa partner concentration 90 nM)
Method in brief: as §1

[17] = test system: PXR homodimer (NR concentration 270 nM)
Method in brief: as §1

[18] = test system: RARa:RXR (NR concentration 270 nM, RXRa partner concentration 90 nM)
Method in brief: as §1

[19] = test system: RARa homodimer (NR concentration 270 nM)
Method in brief: as §1

[20] = test system: RARb:RXRa (NR concentration 270 nM, RXRa partner concentration 90 nM)
Method in brief: as §1

Sequence	PBM binding z-score [1]	PBM binding z-score [2]	PBM binding z-score [3]	PBM binding z-score [4]	PBM binding z-score [5]	PBM binding z-score [6]	PBM binding z-score [7]	PBM binding z-score [8]	PBM binding z-score [9]	PBM binding z-score [10]	PBM binding z-score [11]	PBM binding z-score [12]	PBM binding z-score [13]	PBM binding z-score [14]	PBM binding z-score [15]	PBM binding z-score [16]	PBM binding z-score [17]	PBM binding z-score [18]	PBM binding z-score [19]	PBM binding z-score [20]
TATACAGGGTCAAAGGCTAGAGTACGAATGTCGA	7.16	6.17	2.74	4.84	2.57	5.93	7.9	7.07	5	6.71	2.33	4.88	1.73	2.03	3.15	4.01	1.01	5.02	1.11	4.53
CCGACTGGGGCAGAAAGGTTGCCATACCATCCGG	-0.157	-0.408	-0.611	-0.446	-1.22	0.46	0.735	1.19	-0.155	0.7	1.37	1.17	-1.21	-1.54	-0.128	-0.241	-0.699	-0.0627	-0.964	0.6
GCAGACAGGTGAAACGCAAGTAACTCAGGGTGGC	-0.454	-0.128	-0.469	-0.359	-0.954	0.613	0.63	-0.0352	-0.456	-0.429	0.725	0.495	-0.728	-0.714	-0.578	-0.359	-0.754	-0.0735	-0.461	0.562
TCTAGTTGGTCACGGAGGTCATACACGACGGGTA	3.53	3.79	3.37	3.52	0.955	3.92	3.08	3.93	3.65	3.86	2.41	3.69	1.98	1.06	2.96	4.57	2.33	4.38	1.78	3.59
ACAGACAGGTGATGAAGGTAACTCATGCTATCAT	-0.264	-0.284	0.081	-0.0857	-0.304	0.0179	0.862	-0.0647	0.121	-0.0244	0.199	0.711	-0.0414	-0.123	-0.0711	-0.216	-0.133	-0.118	0.279	0.221
CGAACTAGGTCATCCATGACAGTGAATACATTGA	3.96	2.2	0.578	2.07	0.325	5.09	7.88	6.33	4.18	5.8	8.18	8.57	4.46	1.2	1.67	1.53	0.0131	2.26	0.371	3.98
AGTCAAAGTTCACTAGGGAACGTAAGATTCAGCT	5.18	5.47	2.42	3.27	0.67	4.19	6.45	6.13	3.52	5.22	0.937	3.63	0.753	0.755	2.24	3.94	2.56	2.71	0.63	4.57
CGTCAAAGTTCAACTAAGGTAACGAAAAGCACGC	7.29	6.07	3.55	3.97	2.13	5.07	4.84	5.42	2.21	4.48	0.421	2.48	0.738	0.747	4.18	5.19	4.69	4.25	2.25	5.13
ACTATTAGTTGACTTGGGGCAACCGATACGACGC	0.435	0.287	0.238	0.754	1.05	-0.000395	0.902	0.242	0.327	0.389	0.684	0.607	1.18	1.45	0.367	0.156	0.385	0.245	0.466	0.789
CCTACCAGGCCAGGGTCACTCAAGCATTTCGCTT	2.09	1.56	-0.206	2.18	-0.678	2.88	0.899	1.61	-0.554	0.539	-0.315	1.13	-1.07	-1.26	1.75	2.39	0.0777	2.79	0.657	2.65
CCTACTGGGCCAAAAAGGTCATTGTTGCCGATAA	3.25	4.03	2.95	4.03	0.141	4.47	2.62	4.03	1.19	2.96	3.95	3.99	-0.0573	-1.07	2.39	4.29	1.92	4.33	0.787	3.56
GCTTGTAGCTCAAGGTTAAGAAAGACTAAGCTAA	-0.0638	0.559	-0.361	0.165	-0.751	0.893	-0.394	0.557	-0.472	0.243	-0.582	-0.296	-0.734	-0.739	-0.599	0.28	-0.587	0.556	-0.601	0.721
TCTGCTAGGTCAGTTGCTCAGCTAACGAGCTGCC	0.259	0.241	-0.836	-0.204	-0.131	0.67	-0.489	1.14	0.796	1.19	2.23	2.17	-0.136	0.103	-0.987	-0.163	-1.12	-0.122	-1.62	2.9
TCGACTAGGTTACCAATGGGGCATTCAGCTTTCT	0.55	1.5	-0.443	1.49	-0.537	1.37	0.614	1.78	2.68	2.06	4.11	2.87	0.333	0.263	0.845	0.199	-0.246	0.659	-0.05	1.18
TCTTGTAGATGAAAGGTTAAGAAAGCCGAAGCCT	1.26	1.83	0.275	1.67	0.361	3.62	5.98	6.86	6.79	7.44	2.04	2.16	0.389	0.195	0.811	1.29	0.117	2.05	0.435	1.73
